# Results as given in PubChem BioAssay AID1578 (Sanford-Burnham Center for Chemical Genomics, 2009).
# Screen size: about 290,000 compounds; about 3,000 (1%) were called active. Rule as the data show it: active = inhibition mostly above about 36% (no sharp cut-off); inactive = mostly below about 34%. This excerpt belongs to a sample that is enriched for actives.
# Experiment: NOD1 signaling inhibitors, primary screen, cell-based, luminescence, uHTS (AID 1578);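 also: HEK-293T reporter cells stimulated with the NOD1 agonist gamma-tri-DAP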
# Conditions: NOD1-driven NF-kB luciferase reporter cells, at 4 µM, active compounds read high
row,Compound,inhibition
1,Cc1ccc(O)c(C=Nc2cc(C)ccc2O)c1,-25.5% (inactive)
2,COc1cccc(=O)c2c(C)n(-c3ccc(C(=O)O)cc3)c(C)c12,58.9% (active)
3,CCOC(=O)C1CCN(C(=O)Cn2cccc2C(=O)c2ccccc2)CC1,-13.4% (inactive)
4,C#CCn1cc(/C=N/NC(=O)c2cc3ccccc3o2)c2ccccc21,-7.9% (inactive)
5,CC1=C(C)C(=O)C(N2CCOCC2)=CC1=O,-11.2% (inactive)
6,Cc1ccc(-c2nc3[nH]c(=O)cc(NC(=O)c4cccs4)n3n2)cc1,-1.6% (inactive)
7,COCCn1c(Cc2ccccc2)nnc1SCC(=O)Nc1cc(C)on1,-22.5% (inactive)
8,CCOc1ccccc1NC(=O)Nc1cnccn1,11.8% (inactive)
9,Oc1c(Br)cc(Br)cc1C=Nc1ccc2[nH]ncc2c1,8.5% (inactive)
10,COc1ccc(C(CNC(=O)COc2ccc(C)c(C)c2)N2CCCCC2)cc1 (stereo not given),10.5% (inactive)
11,N#C/C=C1\n2c(nc3ccccc32)OC12CCCCC2,-4% (inactive)
12,CCCCCCCN1C=CC(=O)CC1,2% (inactive)
13,Cc1[nH]n(-c2ccccc2)c(=O)c1C=Nc1cccc2cccnc12,45.4% (inactive)
14,CCOc1ccc(-c2nc(N)ncc2-c2ccc(OC)cc2)c(O)c1,7.2% (inactive)
15,CCCn1c(=S)[nH]c2ccccc2c1=O,-14.5% (inactive)
16,OC1CCCN(CC(O)c2ccccc2)C1 (stereo not given),-32.3% (inactive)
17,COc1cc(/C=C/C(=O)N2C(=O)c3cccc(N)c3C2=O)cc(OC)c1OC,17.4% (inactive)
18,O=C(O)c1ccc(NS(=O)(=O)c2cccc(S(=O)(=O)c3ccc(Cl)c(Cl)c3)c2)cc1,-30.6% (inactive)
19,COc1cc(NC(=O)CN2CCCCC2)c(C)cc1[N+](=O)[O-],-16.1% (inactive)
20,COc1ccc(-n2c(SCC(=O)Nc3cccc(C(=O)O)c3)nnc2-c2ccco2)cc1,-20.2% (inactive)
21,O=C(Nc1ccc(NC(=O)c2ccc(Cl)c(S(=O)(=O)N3CCOCC3)c2)cc1)c1ccccc1,-18.3% (inactive)
22,CN1CCN(S(=O)(=O)c2cccc(C(=O)N(c3ccccn3)C3CCCCC3)c2)CC1,-0.4% (inactive)
23,CCOC(=O)c1c(NC(=O)C(=O)N/N=C/c2ccccc2OC)sc2c1CCCCC2,7.6% (inactive)
24,COCCN=C1OC(=O)N2C(=O)C3=C4[C@@H](C[C@H]5C(=O)N(c6ccccc6)C(=O)[C@H]5[C@H]4[C@@]12Cc1ccccc1)[C@H]1C(=O)N(c2ccccc2)C(=O)[C@H]1[C@H]3C,4.5% (inactive)
25,O=C(CCl)Nc1cccc(Oc2cnccn2)c1,32.3% (active)

row,Compound,inhibition
1,CCc1ccc(C(C(=O)NC2CCCC2)N(C(=O)/C=C/C(=O)Nc2cc(C)on2)c2ccccc2C)cc1 (stereo not given),76.7% (active)
2,C=CCOc1ccccc1CN(C(=O)CCl)c1ccc2c(c1)OCO2,64.3% (active)
3,Cc1[nH]n(-c2ccccc2)c(=O)c1/C=N/N1C(=O)c2ccc3c4c(ccc(c24)C1=O)CC3,90.8% (active)
4,COc1c(C)cc(C(=O)C2CCCN(S(=O)(=O)c3c(C)noc3C)C2)cc1C (stereo not given),48.6% (active)
5,COc1ccc(NC(=O)c2cc([N+](=O)[O-])ccc2O)cc1,99.1% (active)
6,CCO[C@H]1OC(C(=O)O)=C[C@@H](c2ccc3c(c2)OCO3)[C@@H]1CCCO,-10.4% (inactive)
7,CCOC(=O)C(CC)Sc1nnc2n1C(C)(C)Cc1ccccc1-2 (stereo not given),-5.8% (inactive)
8,Nc1nc(=S)[nH]c2c1C1(CCCC1)Cc1ccccc1-2,14.3% (inactive)
9,COn1c(-c2ccccc2)nc2ccc(Cl)cc21,-72.4% (inactive)
10,Cc1cccc(N2CCN(Cc3nc(-c4ccc(F)cc4F)oc3C)CC2)n1,-6.3% (inactive)
11,Cc1cc(C)cc(OCC(=O)Nc2ccncc2)c1,30.1% (inactive)
12,O=c1c2[nH]c3ccc(F)cc3c2ncn1CCN1CCOCC1,-10.5% (inactive)
13,c1coc(CNc2nc3ccccc3n2CCN2CCOCC2)c1,43.1% (active)
14,CCOC(=O)C1=C(CC)Nc2ccccc2N=C1NC(=O)c1oc2ccccc2c1C,56.6% (active)
15,Cc1ccc(C(=O)NNC2=Nc3cccc4cccc2c34)cc1,34% (inactive)
16,COc1cccc(OC)c1Nc1nc(C)nc2c1nnn2Cc1ccccc1Cl,-33.1% (inactive)
17,Cc1ccc(CNC(=O)Cn2cncn2)cc1,8.6% (inactive)
18,O=C(NCc1ccccc1)C1=C[C@H](c2csc3ccccc23)C[C@H](OCc2ccc(CO)cc2)O1,-5.8% (inactive)
19,O=Cc1[nH]c2ccccc2c1N(C(=O)CCl)c1ccc([N+](=O)[O-])cc1,19.2% (inactive)
20,Cc1cc(NC(=O)CSc2nccn2C)n(-c2ccccc2)n1,-0.5% (inactive)
21,CC1=NN(c2ccccc2)C(=O)/C1=C/C=C/c1ccccc1,31.6% (inactive)
22,O=C(CN1CCc2ccccc2C1)NCC(=O)Nc1ccc(F)cc1,-25.2% (inactive)
23,Cc1cc(CN(C)C(=O)c2cc(COc3ccc4ncccc4c3)on2)on1,13.2% (inactive)
24,Fc1ccc(CSc2nnc3ccccn23)c(Cl)c1,-35.7% (inactive)
25,NC(=O)CN1C(=O)C(O)(CC(=O)/C=C\C=C\c2ccccc2)c2ccccc21 (stereo not given),17.8% (inactive)

row,Compound,inhibition
1,Cc1ccsc1/C=N\NC(=O)Cn1nnc2ccccc21,-9.3% (inactive)
2,CCOC(=O)Cc1cnc(NC(=O)CSc2nc(C)c(CC)c(=O)[nH]2)s1,-29.1% (inactive)
3,CCN(CC)c1ncnc2ccc(Br)cc12,67.5% (active)
4,CC(C)CCNC(=S)Nc1ccc(Br)cc1,-18.8% (inactive)
5,Cc1cc2c3c(c1)C1(C(=O)N3C(C)(C)CC2C)C(C#N)=C(N)OC2=C1C(=O)CC(C)(C)C2 (stereo not given),-22.2% (inactive)
6,Cc1cc(C(F)F)n2nc(C(=O)Nc3cccc(C(F)(F)F)c3)nc2n1,-25.8% (inactive)
7,O=C(NC(=O)c1ccccc1)Nc1ccccn1,64.2% (active)
8,COc1ccc(N2CCN(C(=O)c3cc(=O)c4cc(C)c(C)cc4o3)CC2)cc1,-10.3% (inactive)
9,CC1=NNC(=O)/C1=C\c1cn(-c2ccccc2)nc1-c1ccc(Cl)cc1,-47.4% (inactive)
10,COc1ccccc1CNC(=O)C(C)n1nc(C)n2c(cc3occc32)c1=O (stereo not given),-26.7% (inactive)
11,Cc1nc2ccc(S(=O)(=O)Nc3cccc(-c4nc5cccnc5s4)c3C)cc2s1,-33.3% (inactive)
12,Nc1cc(-c2ccc(Br)cc2)nn1Cc1ccccc1,46.7% (active)
13,CC(C)(C)NC(=O)CN(Cc1ccc2c(c1)OCO2)C(=O)CNC(=O)c1cccs1,-12.6% (inactive)
14,COc1cc(CNC2CCCCCCC2)ccc1OCC(N)=O,-34.5% (inactive)
15,CCN(Cc1ccncc1)Cc1nc(CC2CC2)no1,-8.9% (inactive)
16,CCN(CC)S(=O)(=O)c1cccc(N=Nc2sc(N)nc2C)c1,1.1% (inactive)
17,CCOC(=O)c1[nH]ncc1CN1CCCC(C(=O)c2ccc(C(C)(C)C)cc2)C1 (stereo not given),-29.3% (inactive)
18,COc1ccc2cc(S(=O)(=O)N3CCOCC3)ccc2c1,-5.6% (inactive)
19,CCOc1ccc(C2C(C(=O)c3ccco3)=C(O)C(=O)N2CCN2CCOCC2)cc1 (stereo not given),8.2% (inactive)
20,CC(=O)N/C(N)=N/c1nc2cc(C)ccc2o1,-10.1% (inactive)
21,O=C(c1ccccn1)c1conc1C(=O)c1ccc(Br)cc1,0.5% (inactive)
22,CCCCCCc1cc2cc(C(=O)Nc3ccccc3OC)c(=O)oc2cc1O,-4.9% (inactive)
23,Cc1ccc(CCNS(=O)(=O)c2ccc3c(c2)NC(=O)CCS3)cc1,-8.7% (inactive)
24,CCN(CC)S(=O)(=O)c1ccc(Cl)c(NC(=O)COC(=O)c2ccc(O)cc2)c1,21.8% (inactive)
25,O=C(NCCCCc1ccccc1)Nc1cccc(F)c1,-18.4% (inactive)

row,Compound,inhibition
1,Cc1ccc(S(=O)(=O)NC(=NC(C)C)c2ccccc2)cc1,-28.2% (inactive)
2,Cc1cccc(Cn2c(O)c(N=NC(=S)Nc3ccccc3F)c3ccccc32)c1,14.6% (inactive)
3,O=C(Nc1cc(Sc2ccccn2)cc([N+](=O)[O-])c1)c1ccc(Cl)cc1,74.1% (active)
4,COc1ccc(-c2coc3c(C)c4oc(=O)c(CCC(=O)O)c(C)c4cc23)cc1,10.4% (inactive)
5,COc1ccc(NS(=O)(=O)c2ccc(Br)cc2)cn1,-35.5% (inactive)
6,O=C(O)CCCN1C(=O)/C(=C/C=C/c2ccco2)SC1=S,23.3% (active)
7,C=CCOc1cccc(C(=O)/C=C2/C(=O)Nc3ccccc32)c1,-3.7% (inactive)
8,O=C(CSc1nc2ccccc2[nH]1)N1CCN(c2ccccc2)CC1,-37.6% (inactive)
9,N#Cc1ccccc1NC(=O)CSc1nnc(-c2ccncc2)o1,4.5% (inactive)
10,O=S(=O)(Nc1nc(-c2ccccc2)cs1)c1cc(Cl)ccc1Cl,40.9% (inactive)
11,O=C(N/N=C/c1ccccn1)c1ccccc1,-39% (inactive)
12,C=CCn1c(SCCOc2ccc(OC)cc2)nnc1C(C)NC(=O)Cc1ccc(OC)cc1 (stereo not given),74.9% (active)
13,C(=N\Nc1nc2ccccc2[nH]1)/c1ccccn1,59.4% (active)
14,CN(C)c1ccc(Nc2nc(N)c3ccccc3n2)cc1,73.8% (active)
15,Cc1cccc2c(=O)c(C(=O)NCCc3ccccc3)c[nH]c12,-28.3% (inactive)
16,Cc1ccc(-n2ncc3c(SCc4cccnc4)ncnc32)c(C)c1,1.6% (inactive)
17,C/C(=N\NC(=S)NCc1ccccc1)c1ccc2ccccc2c1OC(F)F,48.2% (active)
18,O=C(O)c1ccc(-c2nc3scc(-c4ccccc4)c3c(=O)[nH]2)cc1,-3.4% (inactive)
19,O=S(=O)(CCSc1ccccn1)c1nc2ccccc2s1,74.4% (inactive)
20,CNC(=O)NC(=O)COC(=O)CCCOc1ccc(OC)cc1,4.1% (inactive)
21,Cc1cc(OC(=O)c2ccccc2)n(CCC#N)n1,6.7% (inactive)
22,Clc1ccc(N/N=C/c2ccncc2)cc1Cl,-40.8% (inactive)
23,COc1ccc(NC(=O)c2cc(S(=O)(=O)N3CCOCC3)cn2C)c(OC)c1,-19% (inactive)
24,O=P(c1ccccc1)(c1ccccc1)C1CCCO1 (stereo not given),4.7% (inactive)
25,O=C(Cc1c[nH]c2ccccc12)Nc1ccc(N2CCOCC2)cc1,-30.3% (inactive)
